Here are results for five compounds from PubChem BioAssay.

Calls of active or inactive are those of the source. Unless noted, no rule for the calls is given here.

The subject of test [1] is Wnt5a (protein binding on small-molecule microarray). Kind of test: small molecules binding Wnt5a protein – biophysical, small-molecule microarray, 635/667 nm fluorescence, primary screen (AID 1142).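 Also: fluorescence read at 667 nm with signal to noise per printed feature.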 Conditions: 635 nm fluorescence, higher = more signal.
Test [2] in a line: ATP-based viability of Huh7 replicon cells – cell-based, CellTiter-Glo luminescence, basal, 48 h, cytotoxicity control for HCV replication inhibitor project, primary screen (AID 1143).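 Also: Huh7 hepatoma cells carrying a hepatitis C replication reporter with no stimulus; test concentration not given here.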 Conditions: higher = more signal, called active from +8 up or from −8 down. A general note: Replicon systems follow genome replication, usually without infectious particles.
Test [3] in a line: Pseudomonas biofilm growth suppression – PAO1 strain, BacTiter-Glo luminescence, LB-PBS, primary screen (AID 1144). Conditions: P. aeruginosa PAO1 biofilm, 12 h, higher = more signal.
A short description of test [4]: basal CRE-LacZ reporter activity in PC12 – cell-based, unstimulated, primary screen (AID 1145). Conditions: no forskolin, luminescence, 4.5 h, higher = more signal, called active from +8 up or from −8 down.
A short description of test [5]: forskolin-driven CRE-LacZ activity in PC12 – cell-based, CRE-LacZ reporter, forskolin-stimulated, primary screen (AID 1146).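 Also: PC12 cells with 6xCRE LacZ reporter stimulated by forskolin 10 µM; beta-galactosidase reporter signal reflecting CREB driven transcription.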 Conditions: luminescence, 4.5 h, higher = more signal, called active from +8 up or from −8 down.
The target in test [6] is Streptavidin (Streptomyces avidinii) (UniProt P22629). Kind of test: compounds binding control protein streptavidin – biophysical, small-molecule microarray, 635/667 nm fluorescence, artefact control for SMM compound annotation, primary screen (AID 1147).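 Also: signal reflects streptavidin binding to arrayed compounds as a control protein.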 Conditions: higher = more signal.
Sequence of Streptavidin (Streptomyces avidinii) (P22629 whole entry, looked up): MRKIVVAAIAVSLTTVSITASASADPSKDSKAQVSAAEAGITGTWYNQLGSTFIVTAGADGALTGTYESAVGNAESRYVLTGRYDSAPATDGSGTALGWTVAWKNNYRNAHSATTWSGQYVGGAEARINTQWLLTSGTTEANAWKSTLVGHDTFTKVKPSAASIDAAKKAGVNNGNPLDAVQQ
Test [7] can be described thus: probe aInhba binding on compound microarray – biochemical, small-molecule microarray, 635/667 nm fluorescence, primary screen (AID 1148).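 Also: score merges 667nm spot fluorescence with signal-to-noise for antibody binding to printed compounds.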 Conditions: higher = more signal.
In test [8] the target is Torsin-1A (Homo sapiens) (UniProt O14656). The test is described as follows: TOR1A wild-type binding on microarray – cell lysate, small-molecule microarray, lysate, 635/667 nm, primary screen (AID 1149). The conditions noted are these: COS7 hTOR1A-WT lysate, 635 nm fluorescence, higher = more signal.
Sequence of Torsin-1A (Homo sapiens) (O14656 whole entry, looked up): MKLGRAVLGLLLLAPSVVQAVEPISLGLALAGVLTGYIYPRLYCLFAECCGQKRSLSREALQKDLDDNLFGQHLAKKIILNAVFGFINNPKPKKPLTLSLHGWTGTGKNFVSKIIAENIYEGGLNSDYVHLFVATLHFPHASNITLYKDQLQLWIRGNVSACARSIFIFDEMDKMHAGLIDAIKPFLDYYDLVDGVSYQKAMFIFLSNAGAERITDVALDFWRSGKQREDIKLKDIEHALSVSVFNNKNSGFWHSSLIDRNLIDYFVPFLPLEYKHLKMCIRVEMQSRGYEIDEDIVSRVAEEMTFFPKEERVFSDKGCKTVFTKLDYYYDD
The target is the same in test [9]. Kind of test: torsin A mutant lysate binding on microarrays – cell lysate, small-molecule microarray, COS7 lysate, 635/667 nm fluorescence, primary screen (AID 1150).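 Also: score pools 667 nm emission and signal to noise measuring lysate protein binding.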 Conditions: COS7 hTOR1A mutant lysate, 635 nm fluorescence, higher = more signal.
Test [10] has as its system Sonic hedgehog protein (Shh). Kind of test: Sonic hedgehog microarray binding compounds – biochemical, small-molecule microarray, 635/667 nm fluorescence, primary screen (AID 1151).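 Also: Shh protein binding to compounds spotted on small-molecule microarray slides; score combines spot fluorescence intensity with signal-to-noise across triplicate slides.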 Conditions: 635 nm fluorescence, higher = more signal.
Test [11] can be described thus: optical density shifts of acrAB sulA E. coli – strain DRC41, OD650, 48 h, E. coli filamentation inducer project, primary screen (AID 1152).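 Also: E. coli MC1000 strain DRC41 lacking acrAB efflux pump and sulA.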 The conditions noted are these: higher = more signal, called active from +8 up or from −8 down.
Test [12] is described as follows: probe aLefty1 binding on compound microarray – biochemical, small-molecule microarray, 635/667 nm fluorescence, primary screen (AID 1153).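 Also: score merges spot fluorescence with signal-to-noise ratio from the scanned slide images.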 The conditions noted are these: higher = more signal.
Test [13] can be described thus: plasmodial surface anion channel blockers, osmotic lysis – cell-based, P. falciparum Indochina, OD700, 1 h, primary screen (AID 1154). The conditions noted are these: P. falciparum Indochina infected RBC osmotic lysis, higher = more signal, called active from +8 up or from −8 down.
Test [14] can be described thus: plasmodial surface anion channel blockers, osmotic lysis – cell-based, P. falciparum Indochina, OD700, 2 h, primary screen (AID 1155).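 Also: lysis reports solute entry through the parasite surface anion channel PSAC.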 Conditions: P. falciparum Indochina infected erythrocytes, higher = more signal, called active from +8 up or from −8 down.
A short description of test [15]: changes in parasitized red cell lysis, either direction – P. falciparum Indochina, OD700, 3 h, PSAC antagonist project, primary screen (AID 1156). Conditions: P. falciparum-infected erythrocytes, osmotic lysis, higher = more signal, called active from +8 up or from −8 down.
Test [16] in a line: plasmodial surface anion channel blockers, osmotic lysis – cell-based, P. falciparum Indochina, OD700, 18 h, primary screen (AID 1157). The conditions noted are these: P. falciparum Indochina infected erythrocytes, osmotic lysis OD700, 18 h; higher = more signal, called active from +8 up or from −8 down.
A short description of test [17]: S6 kinase pathway phospho-S6 level changes – cell-based, A549, cytoblot, luminescence, serum-stimulated, primary screen (AID 1158).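 Also: serum-stimulated A549 lung adenocarcinoma cells; signal is phosphorylated S6 detected by cytoblot immunostaining with HRP secondary.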 Conditions: 5 h, higher = more signal.
The target of test [18] is NADPH oxidase 2 (Homo sapiens) (UniProt P04839). The test is described as follows: compounds shifting NOX2 Amplex Red fluorescence – cell-based, HEK293-NOX2, PMA-stimulated, NOX inhibitor project, primary screen (AID 1159). Also: test concentration not given here. The conditions noted are these: 45 min, higher = more signal, called active from +8 up or from −8 down.
Sequence of NADPH oxidase 2 (Homo sapiens) (P04839 whole entry, looked up): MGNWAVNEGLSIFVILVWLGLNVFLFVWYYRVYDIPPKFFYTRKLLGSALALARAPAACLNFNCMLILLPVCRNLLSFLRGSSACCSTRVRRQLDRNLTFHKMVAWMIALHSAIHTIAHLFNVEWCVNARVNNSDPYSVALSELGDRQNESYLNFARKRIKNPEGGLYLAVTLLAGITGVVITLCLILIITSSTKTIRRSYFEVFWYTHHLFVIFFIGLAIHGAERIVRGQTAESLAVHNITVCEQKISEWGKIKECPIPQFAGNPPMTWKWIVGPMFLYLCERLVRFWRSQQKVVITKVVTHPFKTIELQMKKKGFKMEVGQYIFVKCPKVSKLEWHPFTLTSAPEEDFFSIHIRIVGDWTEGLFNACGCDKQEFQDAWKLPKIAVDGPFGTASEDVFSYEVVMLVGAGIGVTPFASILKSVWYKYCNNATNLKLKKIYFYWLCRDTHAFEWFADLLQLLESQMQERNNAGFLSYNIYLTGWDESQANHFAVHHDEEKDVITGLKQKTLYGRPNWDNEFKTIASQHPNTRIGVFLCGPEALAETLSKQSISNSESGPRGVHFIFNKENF
The target of test [19] is NADPH oxidase 4 (Homo sapiens) (UniProt Q9NPH5). The test is described as follows: compounds shifting NOX4 Amplex Red fluorescence – cell-based, HEK293-NOX4, tetracycline-induced, NOX inhibitor project, primary screen (AID 1160). The conditions noted are these: HEK293-NOX4, Amplex Red H2O2 fluorescence, 45 min; higher = more signal, called active from +8 up or from −8 down.
Sequence of NADPH oxidase 4 (Homo sapiens) (Q9NPH5 whole entry, looked up): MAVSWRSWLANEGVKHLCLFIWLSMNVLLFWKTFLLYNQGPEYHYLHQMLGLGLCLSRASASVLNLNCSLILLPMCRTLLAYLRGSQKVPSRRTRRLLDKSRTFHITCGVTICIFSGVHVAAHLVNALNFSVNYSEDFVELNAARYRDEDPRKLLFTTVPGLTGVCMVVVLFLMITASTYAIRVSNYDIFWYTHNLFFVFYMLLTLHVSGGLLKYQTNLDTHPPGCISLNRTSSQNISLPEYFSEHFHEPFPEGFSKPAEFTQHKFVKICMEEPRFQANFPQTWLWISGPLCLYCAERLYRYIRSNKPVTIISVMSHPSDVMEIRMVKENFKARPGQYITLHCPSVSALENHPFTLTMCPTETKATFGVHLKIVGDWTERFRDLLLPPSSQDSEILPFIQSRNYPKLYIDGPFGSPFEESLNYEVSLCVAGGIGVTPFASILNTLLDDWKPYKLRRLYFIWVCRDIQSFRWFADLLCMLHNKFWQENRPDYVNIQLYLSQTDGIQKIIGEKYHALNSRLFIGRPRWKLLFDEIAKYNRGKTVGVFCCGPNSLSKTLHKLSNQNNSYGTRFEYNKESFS

For test [20], the target named is NADPH oxidase 5 (Homo sapiens) (UniProt Q96PH1). Kind of test: compounds shifting NOX5 Amplex Red fluorescence – cell-based, HEK293-NOX5, NOX inhibitor project, primary screen (AID 1161). Conditions: HEK293-NOX5, ionomycin, 45 min, higher = more signal.
Sequence of NADPH oxidase 5 (Homo sapiens) (Q96PH1 whole entry, looked up): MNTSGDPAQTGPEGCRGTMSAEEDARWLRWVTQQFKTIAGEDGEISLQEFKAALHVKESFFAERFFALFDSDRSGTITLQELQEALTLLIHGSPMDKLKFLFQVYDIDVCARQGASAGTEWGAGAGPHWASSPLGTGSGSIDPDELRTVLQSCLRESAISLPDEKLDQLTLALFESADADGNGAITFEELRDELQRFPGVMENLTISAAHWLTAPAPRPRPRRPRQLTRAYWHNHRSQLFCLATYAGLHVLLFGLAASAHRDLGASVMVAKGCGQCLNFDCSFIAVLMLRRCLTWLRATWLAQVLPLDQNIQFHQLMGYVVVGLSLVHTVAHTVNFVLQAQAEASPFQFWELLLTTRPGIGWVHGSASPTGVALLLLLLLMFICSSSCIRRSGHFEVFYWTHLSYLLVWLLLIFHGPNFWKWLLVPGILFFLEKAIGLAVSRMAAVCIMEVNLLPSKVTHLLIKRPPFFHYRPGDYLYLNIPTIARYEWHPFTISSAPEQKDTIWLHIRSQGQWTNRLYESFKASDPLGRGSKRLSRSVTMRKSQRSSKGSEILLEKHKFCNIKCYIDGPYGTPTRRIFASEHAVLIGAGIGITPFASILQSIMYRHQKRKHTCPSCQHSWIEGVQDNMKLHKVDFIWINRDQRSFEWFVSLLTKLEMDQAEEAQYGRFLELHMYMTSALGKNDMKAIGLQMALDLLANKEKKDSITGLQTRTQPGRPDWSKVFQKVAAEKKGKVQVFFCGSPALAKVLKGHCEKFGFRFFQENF

On to `C=C(C(=O)CC[C@@H](OC(=O)c1cccnc1)c1cccc(OCCO)c1)C(C)C`, for which the composite z-score in test [1] was 0.222; in test [6] it was -0.0835; in test [7] it was -0.0736; in test [8] it was -0.0348; in [9], -0.234; in [10] it was 1.72. The compound also gave a composite z-score in [12] of -0.309. Further, the z-score in [2] is -2.97 (inactive); in [3] it was -0.372 (inactive); in test [4] it was 1.67 (inactive); in test [5] it was -1.24 (inactive); in [11], 1.35 (inactive); in [13], 13.8 (active). The z-score in [14] was 0.717 (inactive); in test [15], -0.204 (inactive); in test [16], -1.02 (inactive); in test [17] it was 0.62; in test [18], -0.967 (inactive); in test [19], -0.193 (inactive). The z-score in test [20] is -1.84.
In the case of `CC(C)c1ccc(NN2C(C(O)C3=C[C@H]4C[C@@H](C3)C4(C)C)C=CC3C(=O)N(c4ccccc4)C(=O)C32)cc1` (stereo not given in full), the composite z-score in [1] was 0.747; in [6] it was 1.56; in [7], 0.234; in test [8], 0.281; in test [9] it was 0.562; in test [10] it was -0.0766. Further, the composite z-score in [12] is 0.587. In addition, the z-score in test [2] is -0.005 (inactive); in [3], -0.335 (inactive); in test [4], 0.443 (inactive); in test [5], 0.551 (inactive); in test [11], -0.736 (inactive); in test [13], 1.8 (inactive). Besides, the z-score is 1.13 (inactive) in test [14]; 0.0675 (inactive) in test [15]; 1.37 (inactive) in [16]; -0.578 in [17]; -0.843 (inactive) in test [18]; -3.08 (inactive) in [19]. Also, the z-score in test [20] was -1.62.
`C[N+](C)(C)CCCC[C@@H]1NC(=O)[C@H]2C[C@@H](C(=O)NCCCCCN)[C@@H](c3ccc(O)cc3)N2C1=O`: the composite z-score was found to be 0.801 in [1]; 2.29 in [6]; 0.228 in test [7]; 0.926 in [8]; 0.6 in [9]; 2.17 in test [10]. For the same compound, in test [12], the composite z-score stood at 0.14. The z-score in [2] is -0.147 (inactive); in test [3], 0.69 (inactive); in test [4] it was 1.11 (inactive); in test [5], 0.466 (inactive); in test [11], 0.108 (inactive); in test [13], 0.105 (inactive). In addition, the z-score is 0.0643 (inactive) in test [14]; -3.73 (inactive) in test [15]; -0.0429 (inactive) in test [16]; -0.0286 in test [17]; 0.081 (inactive) in test [18]; -0.0444 (inactive) in test [19]. The z-score in test [20] worked out at 0.204.
Regarding `C=CCC(OC(C)=O)[C@@H]1[C@@H](N(Cc2ccc(-c3ccccc3)cc2)C(=O)Cc2ccc(OC)cc2)c2cc(OCCCO)ccc2N1C(=O)c1ccc2ccccc2c1` (stereo not given in full), the composite z-score in test [1] was -0.0966; in [6], 1.14; in test [7], -0.153; in test [8], -0.137; in test [9], -0.451; in test [10], 0.234. Besides, the composite z-score in test [12] was -0.529. Moreover, the z-score in [2] was -1.35 (inactive); in test [3] it was 0.832 (inactive); in test [4] it was 1.37 (inactive); in [5] it was 0.385 (inactive); in test [11], -0.894 (inactive); in test [13] it was 1.23 (inactive). The z-score is 0.384 (inactive) in [14]; -0.247 (inactive) in test [15]; 0.41 (inactive) in test [16]; -0.111 in test [17]; -0.48 (inactive) in test [18]; 0.832 (inactive) in [19]. For the same compound, the z-score in [20] came to 0.808.
Turning to `COc1cc(Cc2cc3c(c(-c4ccccc4)n2)[Si](C(C)C)(C(C)C)OC3)cc(OC)c1OC`, the composite z-score in test [1] was 0.26; in test [6], 1.89; in [7], 0.161; in test [8], -0.226; in test [9] it was -0.141; in test [10], 0.143. In addition, the composite z-score in [12] came out at 0.0299. Moreover, the z-score in test [2] is -0.324 (inactive); in test [3], -0.546 (inactive); in [4], -0.113 (inactive); in [5], -0.437 (inactive); in test [11] it was 0.752 (inactive); in test [13], 1.62 (inactive). Moreover, the z-score in test [14] is 0.702 (inactive); in test [15] it was 0.84 (inactive); in test [16], 0.332 (inactive); in [17] it was 0.159; in test [18], 1.04 (inactive); in test [19], 0.424 (inactive). The z-score in [20] came out at 0.0407.
